Data: PubChem BioAssay AID463173 (ICCB-Longwood Screening Facility, Harvard Medical School, 2010)
Hit rate of the full screen: of about 52,000 compounds, about 4,300 (8.3%) were called active. Rule as the data show it: active = survival mostly below about 52% (no sharp cut-off); inactive = mostly above about 56%. What follows is part of a selection rich in actives, with near analogues and random picks from the rest.

What follows are compounds tested on DeltatarO mutant (assay: S. aureus survival, RN4220 and DeltatarO strains – OD600, teichoic acid synthesis inhibitors, primary screen (AID 463173)). Details: S. aureus RN4220 wild type/DeltatarO growth, OD600, 18 h, hits give low values, screened at 18.75 µg/mL (by protocol).

SMILES	survival
Cc1ccc(OCCSc2nc3ccccc3n2CC(=O)N2CCCCC2)c(C)c1	51% (inactive)
COc1ccc(CNC(=O)c2cc3c(=O)oc4ccc(C)cc4c3s2)c(OC)c1	86% (inactive)
CCc1ccc(NS(=O)(=O)c2ccc3[nH]cc(C(=O)NC4CCCC4)c(=O)c3c2)cc1	8% (active)
O=C1CN(C(=O)COc2ccc(Cl)cc2Cl)C(c2ccc(F)cc2)c2cc(F)ccc2N1 (stereo unspecified)	47% (active)
CCN(CC)CCn1c(=N)n(CC(O)COc2ccccc2C)c2ccccc21 (stereo unspecified)	80% (inactive)
CCc1nc2c(cnn2-c2ccccc2)c(=O)n1-c1ccc(Br)cc1	86% (inactive)
CCNC(=O)c1c(NC(=O)COc2ccc(F)cc2)sc2c1CCCC2	59% (inactive)
Cc1cc(C)c(NC(=O)Cn2c(=O)c3cccn3c3ccccc32)c(C)c1	51% (inactive)
CCCNC(=O)c1ccc(Cn2c(SCC(=O)NC(C)C)nc3ccccc3c2=O)cc1	102% (inactive)
COc1cc(/C=C/c2nc(C#N)c(NC3CCCCC3)o2)cc(OC)c1OC	32% (active)
COc1cc(NC(=O)C2CCN(c3nc4ccccc4nc3C(F)(F)F)CC2)cc(OC)c1	101% (inactive)
CC(C)(C)c1ccc(C(=O)N2CCCC(c3nc4c(nnn4Cc4cccc(F)c4)c(=O)[nH]3)C2)cc1 (stereo unspecified)	7% (active)
COc1ccc(CNC(=O)C2CCCCN2S(=O)(=O)c2ccc(F)cc2)cc1 (stereo unspecified)	95% (inactive)
CC(C(=O)Nc1cccc(N)c1)n1nnc2ccccc21 (stereo unspecified)	65% (inactive)
COc1ccc(-c2cn3c(n2)sc2cc(C(=O)NCc4ccccc4)ccc23)cc1	63% (inactive)
COc1ccc(-c2c(C)nn3c(-c4ccccc4)cc(-c4ccccc4)nc23)cc1OC	96% (inactive)
O=C(CN(c1ccc(Cl)c(C(F)(F)F)c1)S(=O)(=O)c1ccccc1)Nc1cccnc1	47% (active)
CC(=O)CSc1nnc2cc(C)c3cc(C)cc(C)c3n12	106% (inactive)
Cc1ccc(C)c(CN2C(=O)c3ccccc3S(=O)(=O)c3ccc(C(=O)N4CCN(c5ccccc5F)CC4)cc32)c1	79% (inactive)
COc1ccc(N=C2SCC(=O)N2C)cc1	76% (inactive)
CCOC(=O)c1cccc(NC(=O)CCNS(=O)(=O)c2cccc3nonc23)c1	46% (active)
CC(=O)N1c2ccccc2C(=O)C1N1CCN(c2ccccc2F)CC1 (stereo unspecified)	90% (inactive)
CC1CCc2onc(C(=O)N3CCN(c4cccc(C(F)(F)F)c4)CC3)c2C1 (stereo unspecified)	37% (active)
COc1ccc(OC)c(NC(=O)Cn2nc3c(cc2=O)CCCC3)c1	57% (inactive)
COc1ccc(/C=C/c2nc(C#N)c(NC3CCCCC3)o2)cc1OC	36% (active)
COc1ccc(CNC(=O)c2cc3c(-c4ccccc4F)nn(C)c3s2)c(OC)c1	101% (inactive)

SMILES	survival
CCOc1ccc(NC(=O)CSc2ccc(-c3sc(-c4ccccc4)nc3C)nn2)cc1	15% (active)
O=C(Cn1c(=O)c(C(F)(F)F)nc2ccccc21)Nc1cccc(Br)c1	99% (inactive)
Cc1ccccc1OCC(=O)Nc1ccc2[nH]c(=O)sc2c1	133% (inactive)
Cc1ccc(C(=O)c2cn(Cc3ccccc3)c3nc(C)ccc3c2=O)cc1	76% (inactive)
Cc1cccc(C(=O)Nc2cccc(OCc3cc(=O)n4cccc(C)c4n3)c2)c1	92% (inactive)
CCCCSCCCNC(=O)C1CCN(Cc2nc(-c3cccc(Br)c3)oc2C)CC1	68% (inactive)
CCCCN(CC)CCCNC(=O)c1nn(-c2ccc(OC)cc2)c(=O)c2c1c1ccccc1n2C	123% (inactive)
Cc1cc(C)c(Cn2c(=O)n(Cc3ccccc3)c(=O)c3c(C)c(C)sc32)c(C)c1	49% (inactive)
Oc1ccccc1-c1nc(/C=C/c2ccc(F)cc2)no1	79% (inactive)
Cc1cc(Nc2ccc(C(C)C)cc2)nc(-n2nc(C)cc2C)n1	90% (inactive)
COc1ccc(C2=CC(c3ccc(F)cc3)n3ncc(C(=O)Nc4ccc(C)cc4)c3N2)cc1 (stereo unspecified)	106% (inactive)
Cc1ccc(CNC(=O)c2ccc3c(O)c(S(=O)(=O)c4ccc(Cl)cc4)c(=O)[nH]c3c2)cc1	84% (inactive)
COC(=O)c1ccc(NC(=O)CSc2ccc(-c3sc(-c4ccccc4)nc3C)nn2)cc1	56% (active)
CCCNS(=O)(=O)c1cc(-c2nnc3c4ccccc4c(C)nn23)ccc1OC	100% (inactive)
O=C(NC1CCCCCC1)c1ccc2c(c1)sc1nc(-c3ccccc3)cn12	55% (inactive)
COc1ccccc1C(OC(=O)c1ccco1)C(=O)NCC1CCCO1 (stereo unspecified)	85% (inactive)
Cn1c(=O)c2c(nc(NCc3ccccc3)n2Cc2ccccc2Cl)n(C)c1=O	58% (inactive)
Cc1ccc2oc(-c3ccc(C)c(NC(=O)/C=C/c4ccc(Cl)cc4)c3)nc2c1	90% (inactive)
COc1ccc(NC(=O)CSc2nc3ccccc3n2CC(=O)N(C)c2ccc(F)cc2)cc1	87% (inactive)
CCOc1ccc(-c2nonc2NC(=O)c2oc3ccc(Br)cc3c2C)cc1	50% (inactive)
Cc1cc(C)cc(NS(=O)(=O)c2ccc3c(c2)NC(=O)C(C)S3)c1 (stereo unspecified)	11% (active)
Cc1ccc2c(c1)c(=O)c1ccccc1n2CCCC(=O)Nc1ccc(C)c(C)c1	43% (active)
N#Cc1c(N)nc2c(c1-c1ccccc1)CCCC2	102% (inactive)
CCOCCCN1C(=O)CN(C2CCCCCC2)C(=O)C1c1ccc(OCC)c(OC)c1 (stereo unspecified)	122% (inactive)
COc1cc(Cl)c(C)cc1NC(=O)CCc1c(C)nc2c3cccnc3nn2c1C	87% (inactive)
COc1ccc(NC(=O)CN(C)S(=O)(=O)c2cnc[nH]2)cc1	95% (inactive)

SMILES	survival
Cc1cc(NC(=O)Nc2csc3c2CCCC3)ccc1Br	44% (inactive)
O=c1c2sc3ccccc3c2n(Cc2cccc(Cl)c2)c(=O)n1Cc1ccc(F)cc1	68% (active)
CC(C)(C)C(=O)Nc1ccc(Cl)c(-c2nc3ccccc3[nH]2)c1	44% (inactive)
CC(CNC(=O)CCCn1c(=O)c2cccn2c2cccnc21)c1ccccc1 (stereo unspecified)	95% (inactive)
CC1CCN(c2nn3c(=O)c(C(=O)NCCc4ccccc4)cnc3s2)CC1	95% (inactive)
CCCCn1c2ccc(F)cc2c2nnc(SCCN(CC)CC)nc21	178% (inactive)
CCN(c1ccccc1C)S(=O)(=O)c1ccc(N2CCCCS2(=O)=O)cc1	125% (inactive)
Cc1c(C(=O)NCc2ccc(Cl)cc2)sc2nc3n(c(=O)c12)CCCC3	95% (inactive)
CCOC(=O)CN(Cc1ccccc1)C(C(=O)NC1CCCCC1)c1ccccc1 (stereo unspecified)	-1% (active)
Cc1ccc2oc3c(c(=O)c2c1)C(c1ccc(OCC(N)=O)cc1)N(Cc1ccc2c(c1)OCO2)C3=O (stereo unspecified)	93% (inactive)
CCCN1CC=C2C(C#N)=C(N)C(C#N)(C#N)C(c3ccc(OCC(N)=O)cc3)C2C1 (stereo unspecified)	81% (inactive)
COc1ccc(C(=O)NCC(c2cccnc2)N2CCN(c3ccccc3F)CC2)cc1OC (stereo unspecified)	86% (inactive)
COc1ccc(NC(=O)CN2C(=O)COc3ccc(S(=O)(=O)NC4CCCC4)cc32)cc1OC	75% (inactive)
Cc1noc(-c2ccc(-c3noc(-c4ccc(Cl)cc4)n3)cc2)n1	66% (inactive)
O=c1c2ccccc2n(Cc2ccccc2F)c(=O)n1-c1cccc(F)c1	68% (inactive)
Cc1ccc(-n2ncc(C(=O)NCCN3CCc4ccccc4C3)c2C2CCN(C(=O)OC(C)(C)C)CC2)cc1C	99% (inactive)
COc1ccc(S(=O)(=O)n2nc(C)c(S(=O)(=O)N3CCCCCC3)c2C)cc1C	81% (inactive)
Cc1oc(-c2ccc(Cl)cc2)nc1Cn1c(=O)cc(C)c2c(C)nn(-c3cccc(F)c3)c21	82% (inactive)
CCc1cc(C(=O)Nc2c(C)nn(Cc3ccccc3Cl)c2C)no1	69% (inactive)
Cc1ccc(-n2c(CCC(=O)O)ccc2-c2cccs2)cc1Cl	86% (inactive)
O=C(CN1C(=O)COc2ccc(S(=O)(=O)Nc3ccccc3)cc21)NCc1ccccc1Cl	102% (inactive)
COc1ccc(OC)c(NC(=O)CSc2cn(CC(=O)N3CCOCC3)c3ccccc23)c1	91% (inactive)
Cc1c(NC(=O)Nc2ccccc2C(F)(F)F)sc2nc3n(c(=O)c12)CCC(C)CC3 (stereo unspecified)	83% (inactive)
Cn1c(=O)c(=O)n(C)c2cc(S(=O)(=O)CCC(=O)Nc3ccc(F)cc3)ccc21	83% (inactive)
COc1cc(Cl)c(C)cc1NC(=O)c1ccc2c(SCC(=O)O)c3c(nc2c1)CCCC3	41% (active)
Cc1cc(=O)[nH]c2nnc(SCC(=O)Nc3cc(C(F)(F)F)ccc3Cl)n12	116% (inactive)

SMILES	survival
CCc1ccc(NC(=O)CC2C(=O)N(c3ccc(C)cc3)C(=O)N2CCc2ccncc2)cc1 (stereo unspecified)	81% (inactive)
COc1cc2cc(C)c(SCC(=O)N3CCN(C(=O)c4ccco4)CC3)nc2cc1OC	73% (inactive)
CCN1CCN(C(=O)c2ccc(S(=O)(=O)N(CC)CC)cc2)CC1	85% (inactive)
COc1cc(NC(=O)CSc2ncc3c(n2)-c2ccc(Cl)cc2N(Cc2ccccc2)S3(=O)=O)cc(OC)c1	55% (inactive)
Cc1cc(C)c(NC(=O)CN(c2ccccc2)S(=O)(=O)N(C)C)c(C)c1	66% (inactive)
COc1ccccc1NC(=O)CSc1nc(-c2ccccc2F)nc2cc(=O)[nH]n12	71% (inactive)
COc1ccc(CNC(=O)CSCc2nc(-c3ccccc3F)oc2C)cc1	67% (inactive)
Cc1c(NC(=O)c2cc(-c3ccc(Cl)cc3)on2)c(=O)n(-c2ccccc2)n1C	121% (inactive)
Cc1ccc(OCCSc2nnc(-c3cccs3)o2)cc1	53% (inactive)
COc1ccc(N(Cc2ccccc2)C(=O)c2nc(S(C)(=O)=O)ncc2Cl)cc1	51% (inactive)
COc1ccc(NC(=O)c2sc3nc4c(cc3c2N)CN(Cc2ccccc2)CC4)c(OC)c1	47% (active)
O=C(/C=C/c1ccccc1)Nc1cc(-c2nc3ccccc3o2)ccc1Cl	59% (inactive)
O=S(=O)(c1ccccc1)N1CCCC(c2nc(-c3cccs3)no2)C1 (stereo unspecified)	67% (inactive)
Cc1cc(Nc2ccc(C)c(Cl)c2)n2nc(Cc3ccccc3)nc2n1	31% (active)
COc1ccc(CNC(=O)CN2C(=O)COc3ccccc32)c(OC)c1	89% (inactive)
CC(C)NC(=O)c1ccc(NC(=O)N2CCCCc3ccccc32)cc1	70% (inactive)
CCC(=O)N1CCc2cc(Br)cc(S(=O)(=O)N3CCCC(C(=O)NCc4ccccc4)C3)c21 (stereo unspecified)	107% (inactive)
CCN(C(=O)CSc1nc2ccccc2n1CC(=O)Nc1cccc(C#N)c1)c1ccccc1	122% (inactive)
CCC(C(=O)Nc1cc(Cl)ccc1OC)n1nc(-c2ccccc2)ccc1=O (stereo unspecified)	24% (active)
Cc1nn(Cc2ccc(Cl)c(Cl)c2)c(C)c1NC(=O)c1noc2c1CCc1ccccc1-2	46% (active)
O=C(N/C(=C\c1ccc(F)cc1)C(=O)N1CCOCC1)c1ccccc1	98% (inactive)
Cc1ccc(NS(=O)(=O)c2cc(Br)cc3c2N(C(=O)C2CC2)CC3)cc1C	95% (inactive)
CNC(=O)c1ccc2nc(Cc3ccccc3)oc2c1	37% (active)
